JMJD2A Tudor inh: inhibitors of human JMJD2A Tudor domain. O75164. AlphaScreen JMJD2A-Tudor / H3K4me3 peptide binding. Potency, µM (series often up to 114 µM), hits mostly inhibitors. actives 4.4% (n = 390,000); also: nearly all actives have a fitted effect of over 50% in size
BAZ2B inh: blocks human BAZ2B | Q9UIF8 | Potency, µM (doses to about 114 µM), most hits filed as inhibitors | actives 4.4% (n = 360,000) | AlphaScreen BAZ2B-H3K14Ac peptide displacement; also: nearly all actives have a fitted effect of over 60% in size
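Protein-peptide AlphaScreen: BAZ2B 50 nM, b-H3K14Ac 50 nM, 1x PBS pH 7.4 + 0.01% Tween-20. Preincubation 30 min RT; cpd 30 min RT (top 110 uM); beads 20 min RT, light-protected.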
HP1b chromo inh: HP1-beta chromodomain-methylated histone interaction inhibition; actives 0.56% (n = 390,000); P83916; Potency, µM (series often up to 114 µM), hits mostly inhibitors; AlphaScreen HP1-beta / biotin-H3K9me3 peptide binding; also: nearly all actives have a fitted effect of over 70% in size
Target sequence (P83916 whole entry, looked up): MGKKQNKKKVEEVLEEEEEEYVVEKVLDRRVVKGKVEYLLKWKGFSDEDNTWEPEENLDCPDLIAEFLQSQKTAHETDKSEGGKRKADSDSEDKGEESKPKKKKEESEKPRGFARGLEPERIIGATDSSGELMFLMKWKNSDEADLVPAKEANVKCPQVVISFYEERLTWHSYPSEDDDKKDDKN
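HP1-beta protein (50 nM final) preincubated 30 min at room temperature with biotinylated H3(1-18)K9me3 peptide (50 nM) in PBS pH 7.4, 0.01% Tween-20, then compound added for 30 min. AlphaScreen streptavidin donor/nickel chelate acceptor beads (10 ug/mL final), 30 min dark, luminescence read.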
G9a block: inhibitors of human histone lysine methyltransferase G9a; G9a H3K9 monomethylation, AlphaScreen, 2 h; Potency, µM (top dose mostly 102 µM), usual class: inhibitors; actives 8.8% (n = 350,000); AID 504332; also: nearly all actives have a fitted effect of over 75% in size
Target sequence (Q96KQ7 913-1193 limits assumed): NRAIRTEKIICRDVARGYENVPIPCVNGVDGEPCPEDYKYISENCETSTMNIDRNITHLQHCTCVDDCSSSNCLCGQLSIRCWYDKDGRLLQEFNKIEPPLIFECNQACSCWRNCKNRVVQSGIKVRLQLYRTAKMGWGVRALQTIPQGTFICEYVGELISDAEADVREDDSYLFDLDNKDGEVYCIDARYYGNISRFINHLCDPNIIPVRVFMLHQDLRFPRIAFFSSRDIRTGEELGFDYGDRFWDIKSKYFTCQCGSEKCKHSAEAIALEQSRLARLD
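G9a (20 nM) preincubated 15 min RT with compounds, then 500 nM biotinylated H3K9 peptide and 20 uM SAM added; 2 h RT reaction. Monomethyl-H3K9 product detected by AlphaScreen with anti-H3K9me1 antibody, streptavidin donor and anti-rabbit IgG acceptor beads.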
PLK1 PBD inh: blocks phosphopeptide binding to human PLK1 polo-box domain. Potency, µM, most hits filed as inhibitors. actives 2.8% (n = 360,000). Plk1 PBD binding of FITC phosphopeptide, fluorescence polarization. AID 720504. P53350; also: series mostly up to about 57 µM; nearly all actives have a fitted effect of over 65% in size
PI5P4Ka inh: PI5P4K alpha (human) kinase inhibition | P48426 | AID 652105 | max response, % | actives 1.2% (n = 330,000) | PI5P4Kalpha enzyme, ADP-Glo luminescence, 60 min; active compounds read low; active = max response of -50% or lower; inconclusive = between -30% and -50%; inactive = -30% or higher; also: value at the top dose of about 77 µM
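Controls without substrate or without enzyme flank wells where PI5P4Kalpha converts substrate using 5 microM ATP (final). Incubation lasts 60 minutes at room temperature; ADP formed is read by ADP-Glo luminescence.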
Large screens that a line does not name were inactive. A selection: hits, their analogues and other compounds. The true share with any hit is near 12%. Unless noted, calls follow the shape of the dose curve; as a rule, active = well fitted curve in the direction sought with a large enough effect; inconclusive = small, poorly fitted or top-dose-only effect, or another doubt; inactive = no such curve, though single readings can be large; an effect the other way counts as inactive or inconclusive.

N#Cc1cccc(-c2nc(NCCN3CCOCC3)c3ccccc3n2)c1	none (no result: JMJD2A Tudor inh, BAZ2B inh, HP1b chromo inh, PLK1 PBD inh, PI5P4Ka inh)
Cc1ccc2c(c1)C(=O)C(=O)N2Cc1ccccc1	JMJD2A Tudor inh inconclusive, HP1b chromo inh inconclusive (no result: BAZ2B inh, G9a block)
N#Cc1c(NC(=O)c2cc(C3CC3)on2)sc2c1CCC2	G9a block 40µM, PLK1 PBD inh 27µM
CC1=C(C(=O)OC(C)C)C(c2ccc(Cl)cc2)n2c(s/c(=C\c3ccc(OCC(=O)O)cc3)c2=O)=N1 (stereo unspecified)	JMJD2A Tudor inh inconclusive, BAZ2B inh 45µM, HP1b chromo inh inconclusive, G9a block inconclusive
CCCCn1cnc2c(c(-c3ccccc3)c(-c3ccccc3)n2Cc2ccco2)c1=N	BAZ2B inh inconclusive (no result: G9a block)
O=S1(=O)N=C(Sc2ccc3c(c2)OCCO3)c2ccccc21	none (no result: BAZ2B inh, HP1b chromo inh, G9a block, PLK1 PBD inh, PI5P4Ka inh)
CC1=NC(=O)C(N=Nc2cccc(O)c2)N1c1ccccc1 (stereo unspecified)	JMJD2A Tudor inh 32µM, BAZ2B inh 20µM, HP1b chromo inh inconclusive, G9a block inconclusive (no result: PI5P4Ka inh)
O=C(c1cccc([N+](=O)[O-])c1)N1CCOCC1	none
COc1ccc(CNC(=O)C(=O)NCC(c2ccco2)S(=O)(=O)c2ccc(Cl)cc2)cc1 (stereo unspecified)	none (no result: PLK1 PBD inh, PI5P4Ka inh)
O=C(COC(=O)Cn1nnc(-c2ccccc2)n1)Nc1cc(F)ccc1F	none (no result: BAZ2B inh, G9a block)
Cc1n[nH]c(C)c1CCCCOc1ccccc1	G9a block 50µM
CCCSCC(=O)Nc1ncc2c(n1)-c1ccccc1CC2	JMJD2A Tudor inh inconclusive, BAZ2B inh 56.2µM, G9a block 8.91µM, PLK1 PBD inh inconclusive
Cc1ccc(NC(=O)c2cnc(SCC(=O)N3CCCc4ccccc43)n(C)c2=O)cc1C	none (no result: PLK1 PBD inh, PI5P4Ka inh)
O=[N+]([O-])c1ccccc1/C=N\N1CCN(Cc2ccccc2Cl)CC1	JMJD2A Tudor inh 35µM, BAZ2B inh 28µM, HP1b chromo inh inconclusive (no result: G9a block)
Cc1ccccc1-c1nn2c(=O)cc(CN3CCN(C(=O)c4ccc(C(C)(C)C)cc4)CC3)nc2s1	none (no result: PLK1 PBD inh, PI5P4Ka inh)
O=C(/C=C/c1ccccn1)c1cc(Br)ccc1O	G9a block inconclusive, PLK1 PBD inh 11µM
CCNC(=S)Nc1ccc2cn[nH]c2c1	PLK1 PBD inh 23.8µM
COc1cccc(C(=O)NC(=S)Nc2ccccc2N2CCCCC2)c1	JMJD2A Tudor inh inconclusive, BAZ2B inh inconclusive
c1ccc(-c2cc(-c3ccccc3)ncn2)cc1	none (no result: BAZ2B inh, G9a block)
CCn1c(SCC(=O)Nc2cccc(C)c2)nc2c(c1=O)SC(C)C2 (stereo unspecified)	G9a block 50µM
COc1cccc(/C=N/n2c(C3CCCCC3)n[nH]c2=S)c1O	JMJD2A Tudor inh 25µM, G9a block 2.5µM
O=C(Nc1cc([N+](=O)[O-])ccc1O)c1ccc2c(c1)C(=O)N(Cc1ccco1)C2=O	JMJD2A Tudor inh inconclusive, PI5P4Ka inh inconclusive (no result: G9a block)
COc1ccc(C(=O)CN2CCN(c3ccc(F)cc3)CC2)cc1OC	G9a block 39.8µM
COc1cc(/C=N/n2c(C3CCCCC3)n[nH]c2=S)ccc1O	JMJD2A Tudor inh 11µM, HP1b chromo inh inconclusive, G9a block 3.5µM, PLK1 PBD inh inconclusive
COc1cc(CNc2cccc3[nH]c(C(F)(F)F)nc23)cc(OC)c1	JMJD2A Tudor inh 50µM, BAZ2B inh inconclusive, G9a block 40µM, PLK1 PBD inh 27µM
C/C=C/c1ccc(OCC(=O)Nc2cc(S(=O)(=O)N3CCOCC3)ccc2N2CCCC2)c(OC)c1	G9a block 50.1µM
CCCCC1=CC2=CC(=O)C(C)(OC(=O)CC)C(=O)C2=CN1c1ccc(OC)cc1 (stereo unspecified)	JMJD2A Tudor inh inconclusive
CC1(O)CC(C)(C)C(C#N)C(=O)N1 (stereo unspecified)	none (no result: BAZ2B inh, G9a block)
Cc1oc2ccc(O)c(CN3CCN(C)CC3)c2c1C(=O)Nc1cccc(Cl)c1C	none (no result: PLK1 PBD inh, PI5P4Ka inh)

High-throughput results deposited in PubChem by National Center for Advancing Translational Sciences (NCATS).
